Screens: PubChem, several laboratories
ABHD5 PLIN5 PPI = ABHD5-PLIN5 protein interaction inhibition. Q00G26+Q8WTS1. Split G. princeps luciferase complementation, luminescence, 4 h. inhibition, % at 4 µM. actives 0.78% (n = 360,000). AID 602281;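 active means inhibition above the mean inhibition across every tested compound plus 3 SD, cut at about 22% in these data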
NOD2-RIPK2 inh = inhibitors of human NOD2-RIPK2 interaction; inhibition, % at 4.98 µM; AID 624267; CHO BLA complementation NOD2-RIPK2, CCF4 ratio; actives 0.38% (n = 360,000); in the data active means inhibition above about 21%
PRMT1 inh = PRMT1 (human) inhibition, primary screen; recombinant PRMT1, activity-based probe fluorescence polarization; inhibition, % at 2.79 µM; actives 1.3% (n = 370,000); AID 652257;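 active means inhibition above about 21% made by adding two undisclosed values, limit read from the data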
TLR4 MyD88 comp = inhibitors of human TLR4-MyD88 binding | O00206+Q99836 | HeLa CL3-4 TLR4/MyD88 BLA complementation, FRET ratio | inhibition, % at 8.4 µM | actives 0.18% (n = 200,000); in the data active means inhibition above about 25%
TLR9-MyD88 block = TLR9-MyD88 interaction inhibition; Q9NR96+Q99836; CHO BLA complementation TLR9-MyD88, CCF4 FRET ratio; inhibition, % at 4.98 µM; actives 0.21% (n = 340,000);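 active means inhibition above the mean over all tested compounds plus 3 SD, cut at about 21% in these data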
Granule exo inh = lytic granule exocytosis inhibition | TALL-104 LAMP-1 surface exposure, flow cytometry; cells stimulated with thapsigargin and PMA | inhibition, % at 10 µM | actives 0.66% (n = 360,000);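 active means inhibition above about 55%, limit read from the data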
PRMT1 inh conf = PRMT1 (human) inhibition, FP confirmation. actives 42% (n = 3,300). AID 687036. shares compounds with PRMT1 inh. inhibition, % at 2.79 µM. recombinant His-PRMT1, activity-based probe fluorescence polarization;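 active means mean inhibition across replicates above the hit cutoff derived for the earlier primary screen, cut at about 22% in these data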
Numbers stand for hits. A selection: hits, their analogues and other compounds. The true share with any hit is near 2.6%.

For S=P(N1CC1)(N1CC1)N1CC1 the results were ABHD5 PLIN5 PPI inactive, NOD2-RIPK2 inh inactive, PRMT1 inh 40, TLR9-MyD88 block inactive, Granule exo inh inactive and PRMT1 inh conf inactive.
Screening Cn1c(CS/C(N)=N/N=C/c2ccccc2)c(Br)c(=O)n1-c1ccccc1 returned ABHD5 PLIN5 PPI inactive, NOD2-RIPK2 inh inactive, PRMT1 inh 42, TLR4 MyD88 comp inactive, TLR9-MyD88 block inactive, Granule exo inh inactive and PRMT1 inh conf 56.
COCCCN(C(=O)c1cc(-c2ccco2)nc2ccccc12)c1c(N)n(Cc2ccccc2)c(=O)[nH]c1=O was read as ABHD5 PLIN5 PPI inactive, NOD2-RIPK2 inh inactive, PRMT1 inh 47.2, TLR9-MyD88 block inactive, Granule exo inh inactive and PRMT1 inh conf inactive.
`CC(C)n1c(CN2CCN(C(=O)c3ccco3)CC2)nc2c1c(=O)n(C)c(=O)n2C` gave ABHD5 PLIN5 PPI inactive, NOD2-RIPK2 inh inactive, PRMT1 inh inactive, TLR9-MyD88 block inactive and Granule exo inh inactive.
For Cc1c(Cl)cccc1NC(CC(=O)c1ccccc1)C(=O)OCC(=O)c1cccs1 (stereo not given) the results were ABHD5 PLIN5 PPI inactive, NOD2-RIPK2 inh inactive, PRMT1 inh 63, TLR4 MyD88 comp inactive, TLR9-MyD88 block inactive, Granule exo inh inactive and PRMT1 inh conf inactive.
COC(CNC(=O)[C@H](Cc1c[nH]c2ccccc12)NC1(C(=O)NCc2ccccc2)CCCCC1)OC was read as PRMT1 inh inactive.
CN(C)c1ccc(C(=O)/C=C/c2ccc(Br)cc2)cc1 was read as ABHD5 PLIN5 PPI inactive, NOD2-RIPK2 inh inactive, PRMT1 inh inactive, TLR4 MyD88 comp inactive, TLR9-MyD88 block inactive and Granule exo inh inactive.
O=C(CCN1C(=O)/C(=C\c2ccco2)SC1=S)Nc1ccc(C(=O)O)c(O)c1 was read as ABHD5 PLIN5 PPI inactive, NOD2-RIPK2 inh inactive, PRMT1 inh 39, TLR9-MyD88 block inactive, Granule exo inh inactive and PRMT1 inh conf 28.
Screening O=C(NCc1ccccc1)[C@H]1CCCN1C(=O)[C@H]1CCCN1C(=O)c1ccc(F)cc1 returned PRMT1 inh inactive.
`COC(=O)C1Sc2[nH]c(=O)sc2C(c2ccc(Cl)cc2)C1C(=O)OC` (stereo not given) gave ABHD5 PLIN5 PPI inactive, NOD2-RIPK2 inh inactive, PRMT1 inh inactive, TLR4 MyD88 comp inactive, TLR9-MyD88 block inactive and Granule exo inh inactive.
`COC(=O)[C@]12C[C@H](CC(=O)N3CCCCC3)C(=O)N(Cc3ccccc3)C1=C[C@H](C(C)C)O[C@@H]2C1CC1` gave PRMT1 inh inactive.
`O=C(O)CCc1ccc(-c2ccccc2)n1-c1cccc(C(=O)O)c1` gave ABHD5 PLIN5 PPI inactive, NOD2-RIPK2 inh inactive, PRMT1 inh inactive, TLR9-MyD88 block inactive and Granule exo inh inactive.
`COCCCn1c(SCc2cccc(C(F)(F)F)c2)nc2cc(OC)c(OC)cc2c1=N` gave ABHD5 PLIN5 PPI inactive, NOD2-RIPK2 inh inactive, PRMT1 inh inactive, TLR4 MyD88 comp inactive, TLR9-MyD88 block inactive and Granule exo inh inactive.
`S=c1[nH]nc(-c2cc(-c3ccccc3)n[nH]2)n1/N=C/c1ccc(Br)s1` gave ABHD5 PLIN5 PPI inactive, NOD2-RIPK2 inh inactive, PRMT1 inh 28, TLR9-MyD88 block inactive, Granule exo inh inactive and PRMT1 inh conf inactive.
Cc1cc(C)nc(Sc2nc(Cl)nc(N(c3ccccc3)c3ccccc3)n2)n1 was read as ABHD5 PLIN5 PPI inactive, NOD2-RIPK2 inh inactive, PRMT1 inh 58.9, TLR4 MyD88 comp inactive, TLR9-MyD88 block inactive, Granule exo inh inactive and PRMT1 inh conf inactive.
For CCN=C1SC(CC(=O)NCCc2ccc(OC)c(OC)c2)C(=O)N1CC (stereo not given) the results were ABHD5 PLIN5 PPI inactive, NOD2-RIPK2 inh inactive, PRMT1 inh 32, TLR4 MyD88 comp inactive, TLR9-MyD88 block inactive, Granule exo inh inactive and PRMT1 inh conf inactive.
Cc1cc(C)cc(NC(=O)C2CCN(c3cnccn3)CC2)c1 was read as ABHD5 PLIN5 PPI inactive, NOD2-RIPK2 inh inactive, PRMT1 inh inactive, TLR4 MyD88 comp inactive, TLR9-MyD88 block inactive and Granule exo inh inactive.
